# Several values for one entry are separate records, joined by “and”; a condition that tells them apart may be missing. Equal entries are not always repeated. Some structures have more than one record in an assay (separate samples or runs), and their calls can disagree. Activity calls are given as the source filed them. The calls were made as follows: active = hit-call score of the fitted dose curve at least 0.9, where 1 is the maximum; inactive = score below 0.9.
# Experiment: ATG_CRE_CIS: Attagene CIS-FACTORIAL HepG2 Assay for human cAMP Responsive Element (CRE) binding protein 3 (AID 2282926)
# Settings: HepG2 CRE cis-reporter, Attagene multiplexed mRNA; actives raise or lower the signal
# Procedure: ATG_CIS is a cell-based, multiplexed-readout assay that uses HepG2, a human liver cell line, with measurements taken at 24 hours after chemical dosing in a 24-well plate.ATG_CRE_CIS is one of 52 assay component(s) measured or calculated from the ATG_CIS assay. It is designed to make measurements of mRNA induction, a form of inducible reporter, as detected with fluorescence intensity signals by Reverse transcription polymerase chain reaction (RT-PCR) and Capillary electrophoresis technology.Data from the assay component ATG_CRE_CIS was analyzed into 1 assay endpoint. This assay endpoint, ATG_CRE_CIS, was analyzed with bidirectional fitting relative to DMSO as the negative control and baseline of activity. Using a type of inducible reporter, measures of mRNA for gain or loss-of-signal activity can be used to understand the reporter gene at the transcription factor-level as they relate to the gene CREB3. Furthermore, this assay endpoint can be referred to as a primary readout, because this assay has produced multiple assay endpoints where this one serves a reporter gene function. To generalize the intended target to other relatable targets, this assay endpoint is annotated to the dna binding intended target family, where the subfamily is basic leucine zipper.
# Human liver HepG2 cells are transiently transfected with multiple reporter transcription units (MRTUs) in 6-well plates using FuGene 6 reagent (Roche; 3 ml FuGene/1 mg DNA). The MRTU constructs are regulated by a cis-regulating element (promoter). […] A major difference between the CIS and TRANS system is that in CIS activities of endogenous TFs are measured, whereas the TRANS assay evaluates changes in activities of exogenous, chimeric NR-Gal4 proteins. […] At the end of 24 hour incubation, total RNA was isolated using TriZol reagent (Invitrogen). The isolated RNA is then reverse-transcribed using oligo(dT) primer and Mo-MLV reverse transcriptase (Invitrogen) with DNAse I (Ambion) treatment for 30 min. The one-tenth of the produced cDNA was amplified by PCR using Taq DNA polymerase (Invitrogen) and two reporter sequence-specific primers. The PCR products were fluorescently labeled by primer extension with 6-arboxyfluorescein (6-FAM) 5'-labeled reporter sequence-specific primer (2 min at 95 C, 20 s at 68 C and 10 min at 72 C) and these products were digested with 5U of HpaI (New England Biolabs) for 2h at 37 C. The fragments were purified using Qiaquick PCR columns (Qiagen), analyzed on an ABI 3130xL genetic analyzer (Applied Biosystems) with peak positions identified by using a set of X-rhodamine (ROX)-labeled MapMarker1000 molecular weight standards (BioVentures). The raw capillary electrophoresis data was processed using Attagraph software (Attagene).
SMILES,outcome,AC50
FC(F)(I)C(F)(F)C(F)(F)C(F)(F)C(F)(F)C(F)(F)I,inactive,–
CCCCCCCCCCCCc1ccccc1S(=O)(=O)O,inactive,–
CC(C)CCCCCCOC(=O)CCCCC(=O)OCCCCCCC(C)C,inactive,–
Cc1cc(C)c(O)c(C)c1,inactive,–
COCC(C)O (stereo not given),inactive,–
CC#C[C@]1(O)CC[C@H]2[C@@H]3CCC4=CC(=O)CCC4=C3[C@@H](c3ccc(N(C)C)cc3)C[C@@]21C,inactive,49.8 µM (active) and 47.6 µM (active) and 23.3 µM (active)
CCCCC[C@H](O)CC(=O)CCc1ccc(O)c(OC)c1,inactive,–
CCC(=C(c1ccc(O)cc1)c1ccc(OCCN(C)C)cc1)c1ccccc1,inactive,–
Oc1cccc(O)c1,inactive,–
ClC1=C(Cl)C(Cl)(Cl)C(Cl)=C1Cl,inactive,11.9 µM (active)
CCCCC(CC)COC(=O)CCCCC(=O)OCc1ccccc1 (stereo not given),inactive,–
OCCC(F)(F)C(F)(F)C(F)(F)C(F)(F)C(F)(F)C(F)(F)F,inactive,154 µM (active)
c1ccc2c(c1)Cc1ccccc1-2,inactive,–
CCCCC(CC)COC(=O)CCCCC(=O)OCC(CC)CCCC (stereo not given),inactive,–
COc1ccc([N+](=O)[O-])cc1N,inactive,–
O=C(O)Cc1cc(I)c(Oc2cc(I)c(O)c(I)c2)c(I)c1,inactive,18.3 µM (active)
CC(C)(C)c1cccc(C(C)(C)C)c1O,–,146 µM (active)
O=[N+]([O-])c1ccc(O)cc1,inactive,–

SMILES,outcome,AC50
O=c1c(-c2ccc(O)cc2)coc2cc(O)ccc12,inactive,–
CCCCCCC(=O)O,inactive,–
COc1cc(CCC(=O)CC(=O)CCc2ccc(O)c(OC)c2)ccc1O,inactive,–
Cc1oc(-c2ccccc2)nc1CCOc1ccc(C[C@H](Nc2ccccc2C(=O)c2ccccc2)C(=O)O)cc1,inactive,–
CCCOC(=O)c1ccc(O)cc1,inactive,171 µM (active)
CCOC(=O)CC(O)(CC(=O)OCC)C(=O)OCC,inactive,–
CC(=O)NC1(c2cccc(F)c2)CCN(CC[C@@]2(c3ccc(Cl)c(Cl)c3)CN(c3ccccc3)C(=O)CO2)CC1,–,46.6 µM (active)
c1ccc2c(c1)ccc1ccccc12,inactive,–
Cc1cc(CCN2CCN(c3nsc4ccccc34)CC2)cc2c1NC(=O)CC2(C)C,inactive,–
O=C(/C=C/c1ccc(O)cc1)CC(=O)/C=C/c1ccc(O)cc1,inactive,–
CCCCCCCC(=O)O,inactive,–
OC1CCC(C2CCCCC2)CC1 (stereo not given),inactive,–
NC(=O)N1C(=O)C(C(=O)c2cc(Cl)cs2)c2cc(F)c(Cl)cc21 (stereo not given),inactive,–
c1ccc2cc3c(ccc4ccccc43)cc2c1,inactive,–
C=C(C)C(=O)OCCC(F)(F)C(F)(F)C(F)(F)C(F)(F)C(F)(F)C(F)(F)F,inactive,–
CC1=C(/C=C/C(C)=C/C=C/C(C)=C/C(=O)O)C(C)(C)CCC1,–,52.4 µM (active) and 3.28 µM (active)
CCN(CC)CCNc1ccc(CNC=O)c2sc3ccc(OC)cc3c(=O)c12,–,0.53 µM (active)
